Bioassay records from PubChem BioAssay.
TEAD-YAP inh: TEAD-YAP interaction inhibition; AID 1259422; 640,000 tested, 1.4% active; inhibition, % at 9.12 µM; HEK-TIYL cells, TEAD-Gal4/YAP UAS-luciferase luminescence; in the data active means inhibition above about 32%;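 further: 0% = median of test compound wells and 100% = reference inhibitor wells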
MITF primary: inhibitors of human MITF | O75030 | inhibition, % at 2.6 µM | AlphaScreen MITF homodimerization, bead proximity signal | 650,000 tested, 0.91% active; in the data active means inhibition above about 50%;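 further: 0% = vehicle wells with protein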
FBW7 act: activators of human E3 ligase FBW7; Q969H0; AlphaScreen FBW7–phospho-cyclin E peptide binding, activator screen; normalized activity (activation), % at 26.1 µM; 650,000 tested, 0.13% active; AID 1259310; in the data active means normalized activity above about 1.9%;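 further: purified mutant Fbw7 with reduced substrate affinity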
GPR151 ag: activators of human GPR151; Q8TDV0; PathHunter beta-arrestin GPR151 cells, luminescence; activation, % at 11.2 µM; 650,000 tested, 1% active; AID 1508602; in the data active means activation above about 4.9%;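 further: 0% = median of compound wells and 100% = cells with positive control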
GPR151 conf act: human GPR151 activation, confirmation screen | shares compounds with GPR151 ag | GPR151 PathHunter beta-arrestin cells, luminescence, 90 min; % of EA-reagent control over plate median | activation, % at 11.2 µM | 6,700 tested, under 10 active | AID 1508609;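 active means mean percent activation across replicates above the confirmation screen cutoff of 4.91%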
GPR119 counter: activates human GPR119 in a GPR151 counter-screen; shares compounds with GPR151 ag; GPR119 PathHunter beta-arrestin cells, luminescence, 90 min; 0 = compound-well median, 100 = enzyme-acceptor control; activation, % at 11.2 µM; 6,700 tested, 0.3% active; AID 1508611;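 active means mean percent activation in the counterscreen above 29.09%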;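 further: counterscreen on off-target GPR119 to flag nonselective hits from the GPR151 activator screen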
Target sequence (Q8TDV5 whole entry, looked up): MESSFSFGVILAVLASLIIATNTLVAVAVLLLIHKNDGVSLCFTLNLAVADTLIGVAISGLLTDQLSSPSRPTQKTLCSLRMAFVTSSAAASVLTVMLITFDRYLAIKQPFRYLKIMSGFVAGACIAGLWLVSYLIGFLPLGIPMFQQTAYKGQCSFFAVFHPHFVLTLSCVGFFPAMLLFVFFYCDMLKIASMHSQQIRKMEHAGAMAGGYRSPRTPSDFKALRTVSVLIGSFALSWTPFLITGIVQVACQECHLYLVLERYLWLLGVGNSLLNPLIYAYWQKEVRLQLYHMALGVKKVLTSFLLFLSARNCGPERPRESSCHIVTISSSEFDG
* = called active by the depositor; · = no result shown; ! = repeats disagree. This is a sample that favours compounds with a hit; in the whole collection about 3.4% have one here.

SMILES	TEAD-YAP inh	MITF primary	FBW7 act	GPR151 ag	GPR151 conf act	GPR119 counter
COc1ccc(CCNC(=O)CCCCCn2c(SCC(=O)Nc3nccs3)nc3ccsc3c2=O)cc1OC	-5	-3	0	-1	·	·
Cc1nn(C)c(C)c1-c1ccc2nc(C(C)C)[nH]c(=O)c2c1	3	-10	0	5.6*	-1	1
COc1ccc(C2c3[nH]c4ccccc4c3CCN2C(=O)CNC(C)=O)c(C)c1C (stereo unspecified)	4	-7	0	-1	·	·
COc1ccc(C)cc1S(=O)(=O)Nc1cccc(F)c1	17	7	0	-1	·	·
CCN(CC)CC(=O)Nc1ccc2c(c1)OCO2	-2	3	0	0	·	·
O=C(OCc1csc(-c2ccccc2)n1)c1ccccc1[N+](=O)[O-]	-24	-1	0	-1	·	·
Cc1cc(NC(=O)c2cc3ccccc3oc2=O)n(-c2nc3ccccc3[nH]2)n1	9	-6	0	8.1*	0	5
O=C1C(=O)N(Cc2cccc3ccccc23)c2ccc(Br)cc21	25	42	0	-1	·	·
COc1ccc(-c2csc(-c3cc4cc(Cl)cc(Cl)c4oc3=O)n2)cc1	2	2	0	2	·	·
O=C(Nc1ccc(Oc2ccccc2)cc1)Nc1cccc([N+](=O)[O-])c1	-8	23	1	7.0*	0	1
Nc1cccc(-c2ncc(C(=O)NCCc3ccc(O)cc3)s2)c1	14	0	0	5.5*	0	-1
CCOC(=O)C1CN(S(=O)(=O)c2ccc(OC)cc2)c2ccccc2O1 (stereo unspecified)	2	-9	0	6.5*	-1	-10
COc1ccc(C)cc1NC(=O)C(=O)N/N=C(\C)CC(=O)Nc1ccc(Cl)cc1C	4	1	0	0	·	·
O=C(COc1ccc(C(=O)N2CCN(c3ccccc3Cl)CC2)cc1)C1CC1	-11	1	0	0	·	·
COc1ccccc1C1CC(c2ccc(Cl)cc2)Nc2nnnn21 (stereo unspecified)	1	8	0	5.2*	0	-11
COc1ccc(C(=O)O)cc1Nc1cnn(C23CC4CC(CC(C4)C2)C3)c(=O)c1Cl	-6	13	0	-1	·	·
O=C1NC2(CCCCCC2)Cc2ccccc21	-14	-6	0	7.9*	0	1
CCN(CC)C(=O)C1CCCN(c2nc(NCCc3ccc(OC)cc3)c3ncn(Cc4ccc(C(F)(F)F)cc4)c3n2)C1 (stereo unspecified)	-9	-4	0	6.8*	0	1
CC(C)=CCC[C@@H](C)C1CC[C@@]2(C)C3=C(CC[C@]12C)[C@@]1(C)CCC(O)C(C)(C)[C@@H]1CC3 (stereo partly specified)	6	-1	0	7.7*!	1	11
Cc1cccc(-n2ncc3c(NCCCN4CCOCC4)ncnc32)c1	8	6	0	0	·	·
COc1ccccc1NC(=O)CSc1nc2ccsc2c(=O)n1Cc1ccccc1	4	0	0	6.0*	1	10
Cc1cc(=O)[nH]c(N/N=C/c2cc(C)n(-c3ccc(I)cc3)c2C)n1	-3	6	0	-1	·	·
COc1ccc(-n2ccnc2CN2CCN(C(C)C)C(CCO)C2)cc1 (stereo unspecified)	-1	5	0	5.0*	0	-9
CC1(C)C(=O)C2(C(=O)Nc3ccccc3Br)CCC1C2 (stereo unspecified)	-1	3	0	17*	0	-11
COc1ccc(-c2nnc(NC(=O)c3ccccc3C)s2)c(OC)c1	1	7	0	5.8*	1	0
SMILES	TEAD-YAP inh	MITF primary	FBW7 act	GPR151 ag	GPR151 conf act	GPR119 counter
CC(C)C1Oc2ccccc2N(CC(=O)NCCCN2C(C)CCCC2C)C1=O (stereo unspecified)	12	18	0	5.0*	0	-3
CCOC(=O)C1=C(C)N=c2s/c(=C\c3ccc(OC)cc3)c(=O)n2C1c1ccccc1OC (stereo unspecified)	-5	3	0	0	·	·
Cc1nc(SCc2ccc(Cl)c(Cl)c2)n[nH]1	8	17	0	-1	·	·
CCCS(=O)(=O)N1CCN(Cc2cccnc2)CC1	2	46	0	3	·	·
COC(=O)C1CCCCN1Cc1ccc2c(c1)CN(Cc1cnn(C)c1C)CCO2 (stereo unspecified)	3	0	0	5.9*	1	0
COC(=O)c1ccc2c(c1)C(C)(C)C1(C=Cc3cc([N+](=O)[O-])ccc3O1)N2C (stereo unspecified)	3	10	0	5.3*	1	10
C=CCOC(=O)C1=C(C)NC(C)=C(C(=O)OCC=C)C1c1cccc(Oc2ccccc2)c1	3	9	1	7.1*	0	-4
Cc1cccc(C(=O)Nc2ccc(Br)cc2F)c1[N+](=O)[O-]	-65	1	0	1	·	·
Cc1ccc(-c2csc(Nc3cccc4ccccc34)n2)cc1C	-5	15	0	0	·	·
CC(C)(C)c1ccc(N2C(=O)/C(=C/c3ccc(-c4ccc([N+](=O)[O-])cc4)o3)C=C2c2ccccc2)cc1	0	6	0	0	·	·
Cc1cccc(-n2ncc3c(N(CC(C)C)CC(C)C)ncnc32)c1	-12	0	0	2	·	·
COC(=O)c1ccccc1NC(=O)Nc1ccc(Br)cc1Cl	9	-8	0	5.9*	0	9
O=C(CC(NCc1ccccc1)C(=O)O)Nc1cc(Cl)ccc1Cl (stereo unspecified)	1	0	0	7.2*	0	14
c1ccc(Nc2nc(Nc3ccncc3)nc3nc[nH]c23)cc1	25	-5	0	0	·	·
COc1ccc(C)cc1S(=O)(=O)Nc1ccc(C)c(C)c1	3	15	0	-1	·	·
Cc1ccc(Sc2cc(C(=O)NC3CCC(C)CC3)c3ccccc3n2)cc1 (stereo unspecified)	-3	4	0	0	·	·
COc1ccc(-c2cccc(C(=O)NCCCN3CCCC3=O)c2)cc1	-10	-10	0	2	·	·
O=C(NCCc1ccc(O)cc1)c1ccc2nc(Nc3ccc(-n4ccnc4)cc3)sc2c1	3	2	0	2	·	·
O=C(CNC(=O)c1ccccc1Br)N/N=C/c1ccc(Cl)cc1Cl	-2	-4	0	0	·	·
CCOC(=O)C1(Cc2ccc(OC)cc2)CCN(S(=O)(=O)N(C)C)CC1	-5	4	0	3	·	·
CCOC(=O)c1[nH]c(C)c(C(=O)Nc2ccc(C)c(C)c2)c1C	4	-6	0	5.0*	0	4
O=C(CSc1nc2ccccc2c(=O)n1CCC1=CCCCC1)NCCc1ccccc1	-9	-1	0	6.4*	0	-5
O=C1CC(N2CCN(c3ccc(F)cc3)CC2)C(=O)N1 (stereo unspecified)	-1	0	0	-1	·	·
CCN(CC)S(=O)(=O)c1ccc(S(=O)(=O)c2ccc(S(=O)(=O)N(CC)CC)cc2)cc1	5	-2	0	5.9*	-1	-1
COc1ccc2[nH]c3c(=O)n(CCCC(=O)Nc4ccccc4)c(=S)[nH]c3c2c1	3	-1	0	7.7*	-1	-7
O=C1OC(c2ccc(Cl)cc2Cl)=N/C1=C\c1ccc(Br)cc1	-7	9	0	0	·	·
Cc1ccc2ccc(C(Nc3ccccn3)c3cccc(O)c3)c(O)c2n1 (stereo unspecified)	8	3	0	0	·	·
